“And” between values parts separate entries of the source, which are not always exact repeats. Equal entries are not always repeated. The whole screen tested about 5,500 compounds, of which about 2,000 (36%) were called active. About 18% were inconclusive and are not listed. Rule as the data show it: active = normalized growth mostly below about 0.91 (no sharp cut-off); inconclusive = no clear call, values can overlap the other calls; inactive = mostly above about 0.92. The list shows a part of the results.
Assay: chemical genetic growth profiling, strain panel (AID 1159580);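 also: tested at 20 µM; growth read once vehicle control cultures reached saturation at 30 °C; 1 = growth at the plate median or of vehicle wells; lower values mean less growth of the strain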
Details: growth OD

Measured: normalized growth

CN1Cc2c(N)cccc2C(c2ccccc2)C1 (centres undefined)
inactive: S. cerevisiae deletion strains, locus YJR075W, strain HOC1, stronger effect = lower value 1.01 and 0.995 | S. cerevisiae deletion strains, locus YKL009W, strain mrt4, stronger effect = lower value 1 | S. cerevisiae deletion strains, locus YKL068W, stronger effect = lower value 1 | S. cerevisiae deletion strains, locus YKL085W, strain MDH1 (second series), stronger effect = lower value 1.01 | S. cerevisiae deletion strains, locus YKL085W, strain MDH1, stronger effect = lower value 1.01 | S. cerevisiae deletion strains, locus YKL160W, strain elf1, stronger effect = lower value 1.02 | S. cerevisiae deletion strains, locus YKL190W, strain CNB1, stronger effect = lower value 1.01 | S. cerevisiae deletion strains, locus YKR001C, strain vps1, stronger effect = lower value 1 | S. cerevisiae deletion strains, locus YKR026C, strain gcn3, stronger effect = lower value 1.01 | S. cerevisiae deletion strains, locus YKR091W, strain srl3, stronger effect = lower value 1 | S. cerevisiae deletion strains, locus YLL001W, strain dnm1, stronger effect = lower value 1.01 | S. cerevisiae deletion strains, locus YLL026W, stronger effect = lower value 1.01 | S. cerevisiae deletion strains, locus YLL041C, strain sdh2, stronger effect = lower value 1.01 | S. cerevisiae deletion strains, locus YLR027C, strain aat2, stronger effect = lower value 1.02 | S. cerevisiae deletion strains, locus YLR039C, strain RIC1, stronger effect = lower value 1.03 | S. cerevisiae deletion strains, locus YLR058C, strain SHM2, stronger effect = lower value 1 | S. cerevisiae deletion strains, locus YLR102C, strain apc9, stronger effect = lower value 1.01 | S. cerevisiae deletion strains, locus YLR113W, strain HOG1, stronger effect = lower value 0.982 | S. cerevisiae deletion strains, locus YLR221C, strain rsa3, stronger effect = lower value 0.994 | S. cerevisiae deletion strains, locus YLR258W, strain gsy2, stronger effect = lower value 0.99 | S. cerevisiae deletion strains, locus YLR262C, strain YPT6 (second series), stronger effect = lower value 1.03 | S. cerevisiae deletion strains, locus YLR262C, strain YPT6, stronger effect = lower value 1.05 | S. cerevisiae deletion strains, locus YLR268W, strain sec22, stronger effect = lower value 1.02 | S. cerevisiae deletion strains, locus YLR320W, strain mms22, stronger effect = lower value 0.971 | S. cerevisiae deletion strains, locus YLR330W, strain CHS5, stronger effect = lower value 1.01 | S. cerevisiae deletion strains, locus YLR342W, strain FKS1 (second series), stronger effect = lower value 1.06 | S. cerevisiae deletion strains, locus YLR342W, strain FKS1, stronger effect = lower value 1.01 | S. cerevisiae deletion strains, locus YLR357W, strain rsc2, stronger effect = lower value 0.982 | S. cerevisiae deletion strains, locus YLR370C, strain arc18, stronger effect = lower value 1 | S. cerevisiae deletion strains, locus YLR371W, strain rom2, stronger effect = lower value 1.02 | S. cerevisiae deletion strains, locus YLR384C, strain iki3, stronger effect = lower value 1.01 | S. cerevisiae deletion strains, locus YLR418C, strain cdc73, stronger effect = lower value 1.01 | S. cerevisiae deletion strains, locus YML016C, strain PPZ1, stronger effect = lower value 1 | S. cerevisiae deletion strains, locus YML032C, strain rad52, stronger effect = lower value 0.994 | S. cerevisiae deletion strains, locus YML120C, strain ndi1, stronger effect = lower value 1.02 | S. cerevisiae deletion strains, locus YML124C, strain tub3, stronger effect = lower value 1.01 | S. cerevisiae deletion strains, locus YMR058W, strain fet3, stronger effect = lower value 1.02 | S. cerevisiae deletion strains, locus YMR078C, strain ctf18, stronger effect = lower value 1.02 | S. cerevisiae deletion strains, locus YMR125W, strain sto1, stronger effect = lower value 0.995 | S. cerevisiae deletion strains, locus YMR129W, stronger effect = lower value 1.01 | S. cerevisiae deletion strains, locus YMR205C, strain PFK2, stronger effect = lower value 1.04 | S. cerevisiae deletion strains, locus YMR223W, strain ubp8, stronger effect = lower value 1.03 | S. cerevisiae deletion strains, locus YMR231W, strain pep5, stronger effect = lower value 1 | S. cerevisiae deletion strains, locus YMR263W, strain SAP30, stronger effect = lower value 1 | S. cerevisiae deletion strains, locus YMR307W, strain GAS1, stronger effect = lower value 1.02 | S. cerevisiae deletion strains, locus YNL067W, strain RPL9B, stronger effect = lower value 0.988 | S. cerevisiae deletion strains, locus YNL071W, strain lat1, stronger effect = lower value 1.01 | S. cerevisiae deletion strains, locus YNL153C, strain GIM3, stronger effect = lower value 0.969 | S. cerevisiae deletion strains, locus YNL175C, strain NOP13, stronger effect = lower value 0.977 | S. cerevisiae deletion strains, locus YNL183C, strain NPR1, stronger effect = lower value 0.929 | S. cerevisiae deletion strains, locus YNL197C, strain WHI3, stronger effect = lower value 0.984 | S. cerevisiae deletion strains, locus YNL209W, strain ssb2, stronger effect = lower value 0.994 | S. cerevisiae deletion strains, locus YNL224C, strain SQS1, stronger effect = lower value 0.998 | S. cerevisiae deletion strains, locus YNL233W, strain BNI4, stronger effect = lower value 0.981 | S. cerevisiae deletion strains, locus YNL248C, strain rpa49, stronger effect = lower value 1.03 | S. cerevisiae deletion strains, locus YNL250W, strain rad50, stronger effect = lower value 1.02 | S. cerevisiae deletion strains, locus YNL271C, strain bni1, stronger effect = lower value 1.01 | S. cerevisiae deletion strains, locus YNL298W, strain CLA4, stronger effect = lower value 1.01 | S. cerevisiae deletion strains, locus YNL307C, strain MCK1, stronger effect = lower value 1.02 | S. cerevisiae deletion strains, locus YNL322C, strain KRE1 (second series), stronger effect = lower value 1.01 | S. cerevisiae deletion strains, locus YNR049C, strain mso1, stronger effect = lower value 1.02 | S. cerevisiae deletion strains, locus YNR052C, strain pop2, stronger effect = lower value 1.02 | S. cerevisiae deletion strains, locus YOL006C, strain TOP1, stronger effect = lower value 0.997 | S. cerevisiae deletion strains, locus YOL012C, strain htz1 0.779 | S. cerevisiae deletion strains, locus YOL147C, strain pex11, stronger effect = lower value 1.01 | S. cerevisiae deletion strains, locus YOR001W, strain rrp6, stronger effect = lower value 1.02 | S. cerevisiae deletion strains, locus YOR061W, strain CKA2, stronger effect = lower value 1.01 | S. cerevisiae deletion strains, locus YOR069W, strain VPS5, stronger effect = lower value 1.01 | S. cerevisiae deletion strains, locus YOR070C, strain gyp1, stronger effect = lower value 1 | S. cerevisiae deletion strains, locus YOR080W, strain dia2, stronger effect = lower value 1.02 | S. cerevisiae deletion strains, locus YOR083W, strain WHI5 (second series), stronger effect = lower value 0.983 | S. cerevisiae deletion strains, locus YOR083W, strain WHI5, stronger effect = lower value 0.989 | S. cerevisiae deletion strains, locus YOR106W, strain vam3, stronger effect = lower value 1.03 | S. cerevisiae deletion strains, locus YOR136W, strain idh2, stronger effect = lower value 1.01 | S. cerevisiae deletion strains, locus YOR144C, strain elg1, stronger effect = lower value 1.01 | S. cerevisiae deletion strains, locus YOR184W, strain ser1, stronger effect = lower value 1.01 | S. cerevisiae deletion strains, locus YOR231W, strain MKK1, stronger effect = lower value 0.986 | S. cerevisiae deletion strains, locus YOR265W, strain rbl2, stronger effect = lower value 1.01 | S. cerevisiae deletion strains, locus YOR270C, strain vph1, stronger effect = lower value 1.04 | S. cerevisiae deletion strains, locus YOR290C, strain snf2, stronger effect = lower value 0.99 | S. cerevisiae deletion strains, locus YOR316C, strain cot1, stronger effect = lower value 1.02 | S. cerevisiae deletion strains, locus YPL051W, strain arl3, stronger effect = lower value 1.01 | S. cerevisiae deletion strains, locus YPL055C, strain LGE1, stronger effect = lower value 0.96 and 0.983 | S. cerevisiae deletion strains, locus YPL078C, strain atp4, stronger effect = lower value 1.03 | S. cerevisiae deletion strains, locus YPL106C, strain sse1, stronger effect = lower value 0.969 | S. cerevisiae deletion strains, locus YPL240C, strain hsp82, stronger effect = lower value 1 | S. cerevisiae deletion strains, locus YPL241C, strain CIN2, stronger effect = lower value 1.01 and 0.99 | S. cerevisiae deletion strains, locus YPL256C, strain CLN2, stronger effect = lower value 0.974 | S. cerevisiae deletion strains, locus YPR119W, strain clb2, stronger effect = lower value 1.01 | S. cerevisiae deletion strains, locus YPR141C, strain kar3, stronger effect = lower value 1.02 | S. cerevisiae deletion strains, locus YPR163C, strain tif3, stronger effect = lower value 1.01 | S. cerevisiae deletion strains, locus YPR167C, strain met16, stronger effect = lower value 1.01 | S. cerevisiae deletion strains, strain wtn01, stronger effect = lower value 1.02 | S. cerevisiae strains, strain wild type, stronger effect = lower value 1

From PubChem BioAssay AID1159580 (chemical genetic matrix, 2015)
